Results filed as inconclusive are left out. Calls of active or inactive are those of the source. Unless noted, calls follow the shape of the full dose curve.
Assays:
[1] = qHTS assay to identify small molecule agonists of the peroxisome proliferator-activated receptor delta (PPARd) signaling pathway - cell viability counter screen (AID 743211; active = well fitted curve in the direction sought with a large enough effect in the repeat runs; an effect the other way counts as inactive or inconclusive; also: nearly all actives have a fitted effect of over 55% in size)
Method in brief: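 Multiplexed format: after the 2 h room-temperature LiveBLAzer B/G FRET step, CellTiter-Glo was added to the same wells. Luminescence after 30 min gave cell viability; compound exposure was 17 h at 37C.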

[2] = biological target: Peroxisome proliferator-activated receptor delta (Homo sapiens) (UniProt Q03181); experiment: qHTS assay to identify small molecule agonists of the peroxisome proliferator-activated receptor delta (PPARd) signaling pathway (AID 743212)
Method in brief: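 Cells expressing a UAS-driven beta-lactamase reporter (PPARd-bla HEK293H) were given test compounds after a 5 h settle and kept at 37 C. Reporter activity was then measured as FRET fluorescence using LiveBLAzer B/G substrate.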

[3] = qHTS assay to identify small molecule antagonists of the peroxisome proliferator-activated receptor delta (PPARd) signaling pathway - cell viability counter screen (AID 743213; active = well fitted curve in the direction sought with a large enough effect in the repeat runs; an effect the other way counts as inactive or inconclusive; also: nearly all actives have a fitted effect of over 50% in size)
Method in brief: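 Agonist-stimulated (L165041, 300 nM final) HEK293H PPARd UAS-bla cells are exposed to compounds for 17 h at 37 C, and ATP-based luminescence (CellTiter-Glo) from the same wells reports cytotoxicity.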

[4] = biological target: Peroxisome proliferator-activated receptor delta (Homo sapiens) (UniProt Q03181); experiment: qHTS assay to identify small molecule antagonists of the peroxisome proliferator-activated receptor delta (PPARd) signaling pathway (AID 743215; active = well fitted inhibition curve with a large enough effect in the signal ratio in the repeat runs, not every such curve was filed as active; the % refers to the signal ratio; also: series mostly up to about 62 µM)
Method in brief: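 HEK293H GeneBLAzer PPARd UAS-bla reporter cells; cpd + L165041 300 nM final, 17 h 37 C; LiveBLAzer B/G FRET substrate 2 h RT; fluorescence intensity read-out. Antagonist mode.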

[5] = qHTS assay to identify small molecule antagonists of the farnesoid-X-receptor (FXR) signaling pathway - cell viability counter screen (AID 743221; active = well fitted cell-killing curve with a large enough effect in the repeat runs, not every such curve was filed as active; also: nearly all actives have a fitted effect of over 50% in size)
Method in brief: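 CellTiter-Glo, 30 min RT, luminescence; same wells as the LiveBLAzer FRET read. Cells: FXR-UAS-bla HEK 293T. Treatment: compound with chenodeoxycholic acid 50 uM final, 16 h at 37 C.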

[6] = qHTS assay to identify small molecule agonists of the NFkB signaling pathway (AID 1159509; active = well fitted curve in the direction sought with a large enough effect in the signal ratio in the repeat runs, not every such curve was filed as active; the % refers to the signal ratio; also: series mostly up to about 61 µM)
Method in brief: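 Agonist activity was read as beta-lactamase-driven FRET change (460 and 530 nm emission, 405 nm excitation) following 1.5 hr substrate loading at room temperature. Beforehand, ME-180 NFkB-bla reporter cells were treated with compounds for 5 hr at 37 C.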

[7] = qHTS assay to identify small molecule agonists of the NFkB signaling pathway - cell viability counter screen (AID 1159515); also: series mostly up to about 61 µM; nearly all actives have a fitted effect of over 55% in size
Method in brief: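 ME-180 NFkB-bla cells, 2,000/well; overnight attach; compound 5 hr, 37 C/5% CO2; LiveBLAzer substrate 1.5 hr RT; then CellTiter-Glo in same wells, 30 min RT, luminescence read.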

[8] = qHTS assay to identify small molecule agonists of the endoplasmic reticulum stress response signaling pathway (AID 1159516; active = well fitted activation curve with a large enough effect in the signal ratio in the repeat runs, not every such curve was filed as active; the % refers to the signal ratio)
Method in brief: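 HeLa ESRE-bla reporter line; cpd 5 h, 37 C/5% CO2; LiveBLAzer B/G FRET substrate 2 h RT; ex 405, em 460/530 nm.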

[9] = qHTS assay to identify small molecule agonists of the endoplasmic reticulum stress response signaling pathway - cell viability counter screen (AID 1159517);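 also: HeLa cells carrying an ER stress response element beta-lactamase reporter; series mostly up to about 61 µM; nearly all actives have a fitted effect of over 50% in size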
Method in brief: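 Cpd-treated ESRE-bla HeLa (5 hr, 37 C) → LiveBLAzer 2 hr RT → CellTiter-Glo 30 min RT → luminescence.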

[10] = qHTS assay to identify small molecule antagonists of the retinoid-related orphan receptor gamma (ROR-gamma) signaling pathway - cell viability counter screen (AID 1159520; active = well fitted curve in the direction sought with a large enough effect in the repeat runs; an effect the other way counts as inactive or inconclusive; also: nearly all actives have a fitted effect of over 50% in size)
Method in brief: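 Tet-on ROR gamma CHO cells (1,000/well) were plated 4 hr, given compounds in DMSO for 2 hr at 37 C, then induced with 1 uM final doxycycline for 16 hr. Viability was read as ATP by CellTiter-Glo luminescence after 30 min.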

[11] = qHTS assay to identify small molecule agonists of the AP-1 signaling pathway - cell viability counter screen (AID 1159525); also: nearly all actives have a fitted effect of over 55% in size
Method in brief: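 Each titration point was normalised to DMSO and tetra n-octyl ammonium bromide controls. The read was Cell Titer Glo luminescence after 30 min at RT, following 5 h compound exposure of ME-180 AP-1-bla cells at 37 °C.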

[12] = qHTS assay to identify small molecule agonists of the AP-1 signaling pathway (AID 1159526)
[13] = qHTS assay to identify small molecule agonists of the farnesoid-X-receptor (FXR) signaling pathway - cell viability counter screen (AID 743218; active = well fitted curve in the direction sought with a large enough effect in the repeat runs; an effect the other way counts as inactive or inconclusive; also: nearly all actives have a fitted effect of over 45% in size)
Method in brief: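 Luminescence from CellTiter-Glo, read after 30 min at RT, reports viability of GeneBLAzer FXR-UAS-bla HEK 293T cells treated 16 h with compounds in the wells used for the beta-lactamase reporter.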

[14] = biological target: Vitamin D3 receptor (Homo sapiens) (UniProt P11473); experiment: qHTS assay to identify small molecule agonists of the vitamin D receptor (VDR) signaling pathway (AID 743222)
Method in brief: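 Beta-lactamase reporter readout (LiveBLAzer B/G FRET, 2 h RT) in VDR-bla cells after 16 h compound treatment at 37C, 5% CO2; cells pre-incubated 4 h before pin transfer of DMSO solutions.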

[15] = biological target: Vitamin D3 receptor (Homo sapiens) (UniProt P11473); experiment: qHTS assay to identify small molecule antagonists of the vitamin D receptor (VDR) signaling pathway (AID 743223; active = well fitted inhibition curve with a large enough effect in the signal ratio in the repeat runs, not every such curve was filed as active; the % refers to the signal ratio)
Method in brief: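 After VDR-bla cells are plated and left 4 h at 37C, DMSO-dissolved compounds and 3 nM (final) calcitriol agonist are added. Incubation continues 16 h at 37C; FRET beta-lactamase substrate then develops 2 h at room temperature.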

[16] = qHTS assay to identify small molecule agonists of the vitamin D receptor (VDR) signaling pathway - cell viability counter screen (AID 743224; active = well fitted curve in the direction sought with a large enough effect in the repeat runs; an effect the other way counts as inactive or inconclusive)
Method in brief: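 Cytotoxicity counter screen: VDR-bla cells, 16 h compound exposure at 37C, 5% CO2; CellTiter-Glo luminescence, 30 min RT, same wells as bla read.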

[17] = qHTS assay to identify small molecule antagonists of the vitamin D receptor (VDR) signaling pathway - cell viability counter screen (AID 743225; active = well fitted curve in the direction sought with a large enough effect in the repeat runs; an effect the other way counts as inactive or inconclusive; also: nearly all actives have a fitted effect of over 50% in size)
Method in brief: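 Cytotoxicity toward the VDR-bla HEK 293T line was scored by ATP-based CellTiter-Glo luminescence, read in the wells already used for the beta-lactamase readout after 16 h compound treatment under 3 nM 1-alpha,25-dihydroxyvitamin D3 stimulation.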

[18] = biological target: Bile acid receptor (Homo sapiens) (UniProt Q96RI1); experiment: qHTS assay to identify small molecule antagonists of the farnesoid-X-receptor (FXR) signaling pathway (AID 743217; active = well fitted inhibition curve with a large enough effect in the signal ratio in the repeat runs, not every such curve was filed as active; the % refers to the signal ratio)
Method in brief: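 Read-out: beta-lactamase FRET fluorescence (LiveBLAzer B/G substrate, 2 h, room temperature) in GeneBLAzer FXR-UAS-bla HEK 293T cells. Compounds were co-dosed with 50 uM chenodeoxycholic acid (final) and incubated 16 h at 37 °C.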

[19] = biological target: Bile acid receptor (Homo sapiens) (UniProt Q96RI1); experiment: qHTS assay to identify small molecule agonists of the farnesoid-X-receptor (FXR) signaling pathway (AID 743220; active = well fitted activation curve with a large enough effect in the signal ratio in the repeat runs, not every such curve was filed as active; the % refers to the signal ratio)
Method in brief: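 FXR-UAS-bla HEK 293T cells carrying a UAS-driven beta-lactamase reporter were plated for 5 h at 37C/5% CO2, then exposed to DMSO-dissolved Tox21 10K compounds for 16 h at 37C. A LiveBLAzer B/G FRET substrate was loaded for 2 h at room temperature before fluorescence reading.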

Measured: Potency

Vitamin D3 receptor (Homo sapiens), sequence (P11473 whole entry, looked up): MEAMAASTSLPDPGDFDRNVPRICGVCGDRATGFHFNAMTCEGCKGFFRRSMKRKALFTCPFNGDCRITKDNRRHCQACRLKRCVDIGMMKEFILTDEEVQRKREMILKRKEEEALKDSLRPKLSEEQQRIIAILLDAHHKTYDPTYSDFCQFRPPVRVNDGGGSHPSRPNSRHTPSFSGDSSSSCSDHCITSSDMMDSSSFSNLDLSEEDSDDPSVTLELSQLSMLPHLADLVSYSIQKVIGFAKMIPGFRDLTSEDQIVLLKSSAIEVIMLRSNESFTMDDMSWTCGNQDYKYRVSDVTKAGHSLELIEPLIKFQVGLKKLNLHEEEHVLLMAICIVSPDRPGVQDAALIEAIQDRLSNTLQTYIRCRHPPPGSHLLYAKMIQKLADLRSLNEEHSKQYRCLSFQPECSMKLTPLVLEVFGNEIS
Peroxisome proliferator-activated receptor delta (Homo sapiens), sequence (Q03181 whole entry, looked up): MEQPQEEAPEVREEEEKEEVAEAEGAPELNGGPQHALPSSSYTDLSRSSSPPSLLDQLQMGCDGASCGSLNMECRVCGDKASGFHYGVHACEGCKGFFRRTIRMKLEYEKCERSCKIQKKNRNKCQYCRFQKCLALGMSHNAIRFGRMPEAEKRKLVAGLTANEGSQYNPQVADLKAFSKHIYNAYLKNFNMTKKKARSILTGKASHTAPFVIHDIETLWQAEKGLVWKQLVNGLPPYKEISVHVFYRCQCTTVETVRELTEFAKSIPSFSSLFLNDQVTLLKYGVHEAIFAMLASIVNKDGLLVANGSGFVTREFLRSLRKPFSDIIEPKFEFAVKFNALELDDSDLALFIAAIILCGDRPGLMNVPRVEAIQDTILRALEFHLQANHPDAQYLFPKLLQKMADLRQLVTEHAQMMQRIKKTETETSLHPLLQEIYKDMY
Bile acid receptor (Homo sapiens), sequence (Q96RI1 whole entry, looked up): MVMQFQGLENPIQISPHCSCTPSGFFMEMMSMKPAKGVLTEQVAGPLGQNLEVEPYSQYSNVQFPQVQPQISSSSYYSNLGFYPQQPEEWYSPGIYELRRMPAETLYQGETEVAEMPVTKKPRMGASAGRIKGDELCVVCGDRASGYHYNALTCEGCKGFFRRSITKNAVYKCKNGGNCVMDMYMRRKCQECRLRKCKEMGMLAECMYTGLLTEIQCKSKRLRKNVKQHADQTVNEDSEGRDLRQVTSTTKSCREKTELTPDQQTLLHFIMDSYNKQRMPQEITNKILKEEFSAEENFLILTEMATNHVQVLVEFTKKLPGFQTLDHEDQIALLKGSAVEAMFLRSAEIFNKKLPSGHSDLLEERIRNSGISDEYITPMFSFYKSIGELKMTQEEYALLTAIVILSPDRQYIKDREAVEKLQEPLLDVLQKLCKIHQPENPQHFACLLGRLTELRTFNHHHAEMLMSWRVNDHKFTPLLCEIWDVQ

C[C@@H]1C[C@H]2[C@@H]3CCC4=CC(=O)C=C[C@]4(C)[C@@]3(F)[C@@H](O)C[C@]2(C)[C@@]1(O)C(=O)CO
inactive: [1] | [2] | [3] | [4] | [5] | [6] | [7] | [8] | [9] | [10] | [11] | [12]

Cc1ccc(/C=N/n2c(-c3ccccc3)csc2=S)cc1
inactive: [1] | [2] | [3] | [4] | [13] | [5] | [14] | [15] | [16] | [17] | [6] | [7] | [8] | [9] | [10] | [11] | [12]

CCOC(=O)OCC
inactive: [1] | [2] | [3] | [4] | [13] | [5] | [14] | [16] | [17] | [6] | [7] | [8] | [9] | [10] | [11] | [12]

O=C(O)C(Cc1cc(I)c(O)c(I)c1)c1ccccc1 (centres undefined)
inactive: [1] | [2] | [3] | [4] | [13] | [5] | [16] | [17] | [6] | [7] | [8] | [9] | [10] | [11] | [12]

Cc1cnc(C)c(C)n1
inactive: [1] | [2] | [3] | [4] | [13] | [5] | [14] | [16] | [17] | [6] | [7] | [8] | [9] | [10] | [11] | [12]

CCOC(=O)C(C)Oc1ccc(Oc2nc3ccc(Cl)cc3o2)cc1 (centres undefined)
inactive: [1] | [2] | [3] | [4] | [18] | [13] | [19] | [5] | [14] | [16] | [17] | [6] | [7] | [8] | [9] | [10] | [11] | [12]

CC(C)(O)c1ccccc1CC[C@@H](SCC1(CC(=O)O)CC1)c1cccc(/C=C/c2ccc3ccc(Cl)cc3n2)c1
inactive: [1] | [2] | [3] | [4] | [18] | [13] | [19] | [5] | [14] | [16] | [17] | [6] | [7] | [8] | [9] | [10] | [11] | [12]

COC(OC)(C(=O)c1ccccc1)c1ccccc1
inactive: [1] | [2] | [3] | [4] | [13] | [5] | [14] | [15] | [16] | [17] | [6] | [7] | [8] | [9] | [10] | [11] | [12]

O=C(O)Cc1ccc(-c2ccccc2)cc1
inactive: [1] | [2] | [3] | [4] | [13] | [5] | [14] | [15] | [16] | [17] | [6] | [7] | [8] | [9] | [10] | [11] | [12]

CCOC(=O)/C=C/C(=O)O
inactive: [1] | [2] | [3] | [4] | [14] | [15] | [16] | [6] | [7] | [8] | [9] | [10] | [11] | [12]

C=CC(C)(O)CCCC(C)CCCC(C)CCCC(C)C (centres undefined)
inactive: [1] | [2] | [3] | [4] | [13] | [5] | [14] | [15] | [16] | [17] | [6] | [7] | [8] | [9] | [10] | [11] | [12]

Nc1c(I)cc(I)c(C(=O)N(CCC(=O)O)c2ccccc2)c1I
inactive: [1] | [2] | [3] | [4] | [18] | [13] | [19] | [5] | [14] | [15] | [16] | [17] | [6] | [7] | [8] | [9] | [10] | [11] | [12]

OCCSc1ccccc1
inactive: [1] | [2] | [3] | [4] | [13] | [5] | [14] | [15] | [16] | [17] | [6] | [7] | [8] | [9] | [10] | [11] | [12]

CCCCC(CC)COC(=O)COc1ccc(Cl)cc1C (centres undefined)
inactive: [1] | [2] | [3] | [13] | [19] | [5] | [14] | [15] | [16] | [17] | [6] | [7] | [8] | [9] | [10] | [11] | [12]

CC(N)CN (centres undefined)
inactive: [1] | [2] | [3] | [18] | [13] | [19] | [5] | [15] | [16] | [17] | [6] | [7] | [8] | [9] | [10] | [11] | [12]

Nc1nccs1
inactive: [1] | [2] | [3] | [4] | [13] | [5] | [14] | [15] | [16] | [17] | [6] | [7] | [8] | [9] | [10] | [11] | [12]
